PubChem BioAssay (Tox21)
Records with an inconclusive call do not appear. The source made the active and inactive calls. Unless noted, calls come from the whole dose curve; as a rule, active = well fitted curve in the direction sought with a large enough effect in the repeat runs; inconclusive = weak or mixed curves; inactive = no such curve, though single readings can be large; an effect the other way counts as inactive or inconclusive.

Assays:
[1] = target: Thyrotropin receptor (Homo sapiens) (UniProt P16473); assay: qHTS assay to identify small molecule agonists of the thyroid stimulating hormone receptor (TSHR) signaling pathway (AID 1224843; calls by dose curve; note: nearly all actives have a fitted effect of over 45% in size)
Chain of Thyrotropin receptor (Homo sapiens) (P16473 whole entry, looked up): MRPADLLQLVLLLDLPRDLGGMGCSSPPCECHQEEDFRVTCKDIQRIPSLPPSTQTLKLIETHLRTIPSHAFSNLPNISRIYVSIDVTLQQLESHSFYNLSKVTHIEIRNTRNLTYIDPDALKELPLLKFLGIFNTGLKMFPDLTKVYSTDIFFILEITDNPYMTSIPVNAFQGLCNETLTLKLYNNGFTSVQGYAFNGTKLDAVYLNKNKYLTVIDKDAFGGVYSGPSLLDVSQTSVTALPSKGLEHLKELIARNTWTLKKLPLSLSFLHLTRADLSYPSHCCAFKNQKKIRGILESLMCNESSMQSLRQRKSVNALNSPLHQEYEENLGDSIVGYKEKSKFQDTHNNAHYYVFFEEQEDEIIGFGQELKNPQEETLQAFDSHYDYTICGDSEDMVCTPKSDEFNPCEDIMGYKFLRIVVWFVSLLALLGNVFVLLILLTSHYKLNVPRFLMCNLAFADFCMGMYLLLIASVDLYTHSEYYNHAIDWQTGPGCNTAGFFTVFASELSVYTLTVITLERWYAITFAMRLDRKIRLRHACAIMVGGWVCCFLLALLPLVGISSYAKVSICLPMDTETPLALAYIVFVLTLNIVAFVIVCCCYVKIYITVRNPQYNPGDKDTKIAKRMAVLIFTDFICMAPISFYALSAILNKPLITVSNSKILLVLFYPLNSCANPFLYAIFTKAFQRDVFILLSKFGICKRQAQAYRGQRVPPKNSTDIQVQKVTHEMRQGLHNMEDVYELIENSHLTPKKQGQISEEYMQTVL
Method in brief: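 Cell line HEK293 with TSHR; density 800/well. Exposure 30 min RT. Readout HTRF cAMP (cAMP-d2/anti-cAMP-cryptate), 1 h RT before reading.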

[2] = qHTS assay to identify small molecule agonists of the hypoxia (HIF-1) signaling pathway - cell viability counter screen (AID 1224844; calls by dose curve; note: nearly all actives have a fitted effect of over 50% in size)
Method in brief: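 HRE-bla ME-180 cells in medium with 0.5% dialyzed FBS were preincubated 5 hrs at 37C, exposed to compounds for 17 hrs, then viability was read as CellTiter-Glo luminescence after 30 min at room temperature, in the reporter wells.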

[3] = qHTS assay to identify small molecule agonists of H2AX (AID 1224845; active = well fitted activation curve with a large enough effect in the signal ratio in the repeat runs, not every such curve was filed as active; the % refers to the signal ratio)
Method in brief: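 Wild-type CHO-K1 cells plated overnight, then exposed 3 hr at 37C to compounds at 15 concentrations (0.76% DMSO). Lysed, then HTRF anti-pH2AX(S139)-cryptate/anti-H2AX-d2 detection after 24 hr at room temperature; emissions 665 and 620 nm.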

[4] = qHTS assay to identify small molecule agonists of the hypoxia (HIF-1) signaling pathway (AID 1224846; active = well fitted activation curve with a large enough effect in the signal ratio in the repeat runs, not every such curve was filed as active; the % refers to the signal ratio)
Method in brief: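 HRE-bla ME-180 cells (beta-lactamase reporter under hypoxia response element) were plated at 2,000 cells/well in medium with 0.5% dialyzed FBS, rested 5 hrs, then given compounds in DMSO for 17 hrs at 37C, 5% CO2. Reporter induction was read with CCF4-AM FRET substrate.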

[5] = qHTS assay to identify small molecule agonists of H2AX - cell viability counter screen (AID 1224847; calls by dose curve; note: top concentration of the series differs between compounds; nearly all actives have a fitted effect of over 30% in size)
Method in brief: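 CHO-K1 wt, 1000 cells/well, o/n 37C; cpds 15 conc, 3 h 37C, 0.76% DMSO; CellTiter-Glo, 30 min RT, luminescence.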

[6] = qHTS RealTime-Glo MT Cell Viability Assay in HepG2 cells - 24 hour (AID 1224867); note: nearly all actives have a fitted effect of over 50% in size
Method in brief: (§1)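 Cells + NanoLuc/prosubstrate dispensed (600 cells/well) → 5 h at 37 C/5% CO2 → compounds in DMSO transferred → 40 h incubation at 37 C, luminescence read at 0, 8, 16, 24, 32, 40 h.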

[7] = qHTS RealTime-Glo MT Cell Viability Assay in HEK293 cells - 32 hour (AID 1224868); note: top concentration of the series differs between compounds; nearly all actives have a fitted effect of over 50% in size
Method in brief: (§2)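 Tox21 10K qHTS, HEK293, 600 cells/well, RealTime-Glo reagent co-dispensed with cells; 5 h preincubation, compound by pintool, 37 C, luminescence at 0–40 h.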

[8] = A CellTox Green Cytotoxicity Assay to monitor cytotoxicity in HEK293 cells - 0 hour (AID 1224869); note: nearly all actives have a fitted effect of over 50% in size
Method in brief: (§3)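 HEK293 cells premixed with CellTox Green dye were seeded at 600 cells/well and left 5 h at 37 C/5% CO2 before pin transfer of 23 nL compound in DMSO. Fluorescence from dye bound to dead-cell DNA was read during 40 h treatment.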

[9] = qHTS RealTime-Glo MT Cell Viability Assay in HepG2 cells - 40 hour (AID 1224870); note: nearly all actives have a fitted effect of over 50% in size
Method in brief: (§4)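 HepG2 cells mixed with RealTime-Glo MT reagents (NanoLuc plus cell-permeant prosubstrate) were seeded at 600 cells/well, incubated 5 h at 37 C/5% CO2, then pinned with compounds in DMSO; nonlytic luminescence tracked viability during 40 h treatment.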

[10] = A CellTox Green Cytotoxicity Assay to monitor cytotoxicity in HEK293 cells - 40 hour (AID 1224871); note: nearly all actives have a fitted effect of over 45% in size
Method in brief: as §3

[11] = qHTS RealTime-Glo MT Cell Viability Assay in HEK293 cells - 16 hour (AID 1224872)
Method in brief: as §2

[12] = qHTS RealTime-Glo MT Cell Viability Assay in HepG2 cells - 8 hour (AID 1224873); note: nearly all actives have a fitted effect of over 55% in size
Method in brief: as §4

[13] = qHTS RealTime-Glo MT Cell Viability Assay in HEK293 cells - 40 hour (AID 1224874); settings: RealTime-Glo luminescence; max response: active compounds read low; note: nearly all actives have a fitted effect of over 50% in size
Method in brief: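 HEK293 cells mixed with RealTime-Glo reagents (NanoLuc plus cell-permeant prosubstrate) at 600 cells/well, preincubated 5 h at 37 C/5% CO2, then given 23 nL compound in DMSO. Nonlytic luminescence from viable cells was read at 0, 8, 16, 24, 32 and 40 h.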

[14] = A CellTox Green Cytotoxicity Assay to monitor cytotoxicity in HEK293 cells - 24 hour (AID 1224875); note: nearly all actives have a fitted effect of over 45% in size
Method in brief: as §3

[15] = A CellTox Green Cytotoxicity Assay to monitor cytotoxicity in HepG2 cells - 16 hour (AID 1224876); note: nearly all actives have a fitted effect of over 45% in size
Method in brief: (§5)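 HepG2 cells were seeded together with the CellTox Green dye at 600 cells/well, left 5 h at 37 C/5% CO2, then given compounds in DMSO. Fluorescence from dye bound to dead-cell DNA was read repeatedly over 40 h of treatment at 37 C.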

[16] = qHTS RealTime-Glo MT Cell Viability Assay in HepG2 cells - 32 hour (AID 1224877); note: nearly all actives have a fitted effect of over 55% in size
Method in brief: as §1

[17] = A CellTox Green Cytotoxicity Assay to monitor cytotoxicity in HepG2 cells - 24 hour (AID 1224878); note: nearly all actives have a fitted effect of over 45% in size
Method in brief: as §5

[18] = A CellTox Green Cytotoxicity Assay to monitor cytotoxicity in HepG2 cells - 40 hour (AID 1224879); note: nearly all actives have a fitted effect of over 40% in size
Method in brief: as §5

[19] = qHTS assay to identify small molecule agonists of the estrogen related receptor (ERR) signaling pathway from Tox21 library (AID 1224849; calls by dose curve; note: nearly all actives have a fitted effect of over 15% in size); settings: ERR reporter cell line, ONE-Glo luciferase, 18 h; at 92.4 µM (top of the series) unless noted
Method in brief: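 ERR reporter cell line (NTP) seeded, rested 6 h at 37 C/5% CO2, then pinned with Tox21 compounds in DMSO. After 18 h at 37 C, ONE-Glo luciferase luminescence was read following 30 min at room temperature.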

[20] = qHTS assay to identify small molecule antagonists of the estrogen related receptor (ERR) signaling pathway from Tox21 library (AID 1224848); note: nearly all actives have a fitted effect of over 50% in size
Method in brief: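 Screening used an ERR reporter line supplied by NTP, exposed for 18 h at 37 C to library compounds delivered in DMSO. Signal was luciferase luminescence developed with ONE-Glo at room temperature for 30 min.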
% is set by controls: 0 for no effect and ±100 for the full control effect.

Cc1ccnc2ccccc12
inactive: Potency [1] | Potency [2] | Potency [3] | outcome [4] | Potency [5] | Potency [6] | Potency [7] | Potency [8] | Potency [9] | Potency [10] | Potency [11] | Potency [12] | max response [13] 6.48% | Potency [14] | Potency [15] | Potency [16] | Potency [17] | Potency [18]

CCCC(=O)O[C@]1(C(=O)COC(=O)CC)CC[C@H]2[C@@H]3CCC4=CC(=O)CC[C@]4(C)[C@H]3[C@@H](O)C[C@@]21C
inactive: activation [1] -3.04% [at 19 µM] | activity change, negative = cytotoxicity [2] -1.64% [at 15.8 µM] | activation (H2AX phosphorylation) [3] -1.56% [at 31.6 µM] | activation [4] -2.77% [at 15.8 µM] | activity change, negative = cytotoxicity [5] 1.02% [at 31.6 µM] | activity change, negative = cytotoxicity [6] 1.66% [at 15.8 µM] | activity change, negative = cytotoxic [7] -2.43% [at 15.8 µM] | cytotoxicity [8] -7.53% [at 15.8 µM] | activity change, negative = cytotoxic [9] -0.605% [at 15.8 µM] | cytotoxicity increase [10] -16.6% [at 15.8 µM] | activity change, negative = cytotoxicity [11] 5.42% [at 15.8 µM] | viability change, negative = cytotoxic [12] 4.81% [at 15.8 µM] | max response [13] 4.99% | activity change [14] -15.7% [at 15.8 µM, active compounds read high] | cytotoxicity increase [15] -6.66% [at 15.8 µM] | activity change, negative = cytotoxic [16] 2.32% [at 15.8 µM] | cytotoxicity [17] -8.51% [at 15.8 µM] | cytotoxicity increase [18] -7.71% [at 15.8 µM]

C[C@]12CCC(=O)C=C1C=C[C@@H]1[C@@H]2CC[C@@]2(C)[C@H]1CC[C@@]21CCC(=O)O1
inactive: Potency [1] | Potency [2] | Potency [3] | outcome [4] | Potency [5] | activity change, positive = activation [19] -28.3% [at 42.5 µM] | Potency [7] | Potency [8] | Potency [9] | Potency [10] | Potency [11] | Potency [12] | max response [13] -25.7% | Potency [14] | Potency [15] | Potency [16] | Potency [17] | Potency [18]

O=C(NCCCN1CCOCC1)c1ccc(Cl)cc1
inactive: Potency [1] | Potency [2] | Potency [3] | outcome [4] | Potency [5] | activity change, positive = activation [19] 11.6% [at 42.5 µM] | Potency [6] | Potency [7] | Potency [8] | Potency [9] | Potency [10] | Potency [11] | Potency [12] | max response [13] 7.84% | Potency [14] | Potency [15] | Potency [16] | Potency [17] | Potency [18]

O=S1OCCO1
inactive: Potency [1] | Potency [2] | Potency [3] | outcome [4] | Potency [5] | Potency [20] | activity change, positive = activation [19] 6.2% | Potency [6] | Potency [7] | Potency [8] | Potency [9] | Potency [10] | Potency [11] | Potency [12] | max response [13] 21% | Potency [14] | Potency [15] | Potency [16] | Potency [17] | Potency [18]

CC(C)(C)C(=O)O
inactive: Potency [1] | Potency [2] | Potency [3] | outcome [4] | Potency [5] | Potency [20] | activity change, positive = activation [19] 3.7% | Potency [6] | Potency [7] | Potency [8] | Potency [9] | Potency [11] | Potency [12] | max response [13] 6.48% | Potency [14] | Potency [15] | Potency [16] | Potency [17] | Potency [18]

CCCCC(=O)O[C@]1(C(=O)CO)CC[C@H]2[C@@H]3CCC4=CC(=O)CC[C@]4(C)[C@H]3[C@@H](O)C[C@@]21C
inactive: Potency [1] | Potency [2] | Potency [3] | outcome [4] | Potency [5] | activity change, positive = activation [19] -22.8% [at 42.5 µM] | Potency [6] | Potency [7] | Potency [8] | Potency [9] | Potency [11] | Potency [12] | max response [13] -24% | Potency [14] | Potency [15] | Potency [16] | Potency [17] | Potency [18]

CC1CC(O)CC(C)(C)C1 (centres undefined)
inactive: Potency [1] | Potency [2] | Potency [3] | outcome [4] | Potency [5] | Potency [20] | Potency [6] | Potency [7] | Potency [8] | Potency [9] | Potency [10] | Potency [11] | Potency [12] | max response [13] -3.83% | Potency [14] | Potency [15] | Potency [16] | Potency [17] | Potency [18]

O=Cc1c(Cl)cccc1Cl
inactive: Potency [1] | Potency [2] | Potency [3] | outcome [4] | Potency [5] | Potency [20] | activity change, positive = activation [19] 3.9% | Potency [7] | Potency [8] | Potency [9] | Potency [10] | Potency [11] | Potency [12] | max response [13] -15.3% | Potency [14] | Potency [15] | Potency [16] | Potency [17] | Potency [18]

O=C(O)c1ccccc1NCCc1ccccc1
inactive: Potency [1] | Potency [2] | Potency [3] | outcome [4] | Potency [5] | Potency [20] | Potency [6] | Potency [7] | Potency [8] | Potency [9] | Potency [10] | Potency [11] | Potency [12] | max response [13] -0.281% | Potency [14] | Potency [15] | Potency [16] | Potency [17] | Potency [18]

CC(=O)Nc1ccccc1C
inactive: Potency [1] | Potency [2] | Potency [3] | outcome [4] | Potency [5] | Potency [20] | activity change, positive = activation [19] -0.329% | Potency [6] | Potency [7] | Potency [8] | Potency [9] | Potency [10] | Potency [11] | Potency [12] | max response [13] 1.18% | Potency [14] | Potency [15] | Potency [16] | Potency [17] | Potency [18]

N#C[C@@H]1C[C@@H]2C[C@@H]2N1C(=O)[C@@H](N)C12CC3CC(CC(O)(C3)C1)C2
inactive: Potency [1] | Potency [2] | Potency [3] | outcome [4] | Potency [5] | activity change, positive = activation [19] 0.254% [at 42.5 µM] | Potency [6] | Potency [7] | Potency [8] | Potency [9] | Potency [10] | Potency [11] | Potency [12] | max response [13] 10.4% | Potency [14] | Potency [15] | Potency [16] | Potency [17] | Potency [18]

CCCCCCCC/C=C\CCCCCCCC(=O)OC
inactive: Potency [1] | Potency [2] | Potency [3] | outcome [4] | Potency [5] | Potency [6] | Potency [7] | Potency [8] | Potency [9] | Potency [10] | Potency [11] | Potency [12] | max response [13] 5.42% | Potency [14] | Potency [15] | Potency [16] | Potency [17] | Potency [18]
